Here are results for 63 molecules from PubChem BioAssay AID430 (Sanford-Burnham Center for Chemical Genomics, 2006).

Screen size: about 63,000 compounds; about 1,100 (1.7%) were called active. The entries come from a sample that favours actives as a whole. Results with a measured potency or affinity are listed apart. Unmarked numbers belong to inactive results. Cut-off read from the data, not from the text of the source: active = cytotoxicity above about 50%; inactive = the rest.

This test can be described thus: cytotoxicity in HPDE-C7 cells, cell-based, fluorescence, HTS (AID 430).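 Note: cells exposed to compound for 48 hours before viability readout; 0% = vehicle and 100% = reference cytotoxic drug.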 The following applies: HPDE-C7 pancreatic duct cells viability, at 10 µM, active compounds read high.
Take `O=C(c1cnn2ccccc12)N(Cc1ccco1)C1CCCC1`: the cytotoxicity is -3.3%.
As for `COc1ccc(-c2nc(N)ncc2-c2csc(C)n2)c(O)c1`, the figure is -25%; as for `O=C(Nc1ccc2c(c1)OCO2)c1cc2n(n1)C(C(F)(F)F)CC(c1ccccc1)N2` (stereo not drawn), 64.2% (active); as for `CCCCCCNC(=O)C(C#N)c1nc2ccccc2nc1N1CCOCC1` (stereo not drawn), 20.3%.
With `CCCOC(=O)CSC1=C(C#N)C(c2ccccc2OCC)C(C#N)C(=O)N1` (stereo not drawn), the cytotoxicity is 5.1%.
As for `O=C(NCc1ccccc1)c1cccc(NC(=O)c2ccco2)c1`, the figure is 44.7%; as for `Cn1cc(C(=O)NC2CCCCCC2)c(=O)c2cc(S(=O)(=O)N3CCCC3)ccc21`, -2.6%.
As for `Cc1cccc(NC(=O)Cn2c(C)c(C#N)c3ccccc32)c1C`, the figure is -4.9%; as for `O=C(NCc1ccc2c(c1)OCO2)c1cc2n(n1)C(C(F)(F)F)CC(c1ccc3c(c1)OCO3)N2` (stereo not drawn), 13.5%; as for `OCCN1CCN(c2ncnc3c2sc2nc(N4CCOCC4)c4c(c23)CCC4)CC1`, 35.6%.
As for `O=C(NC1c2ccccc2-c2ccccc21)N1CCOCC1`, the figure is 1.5%.
`Cc1cccc(-n2c(SCC(=O)Nc3ccc4c(c3)OCO4)nnc2-c2ccoc2C)c1`: the cytotoxicity was 65.5% (active).
As for `Cc1cc(NC(=O)c2cc(-c3cccs3)nc3ccccc23)no1`, the figure is 13.3%.
As for `COc1nc(NC23CC4CC(CC(C4)C2)C3)nc(OC)n1`, the figure is -8%; as for `O=C(NC1CCCCC1)c1ccc(CS(=O)(=O)Cc2ccccc2F)o1`, -6.3%.
With `CCCc1ccc(Oc2cn[nH]c2-c2ccc(O)cc2O)cc1`, the cytotoxicity is 44.2%.
As for `O=c1[nH]nnc2c1sc1nc(N3CCOCC3)c3c(c12)CCCC3`, the figure is 30.8%.
As for `CCSc1nc(C)c(CC)c(C)c1C(N)=O`, the figure is 1.9%.
As for `CCOC(=O)C1=C(C)NC(SCC(=O)Nc2nc(C)cs2)=C(C#N)C1c1cccs1` (stereo not drawn), the figure is 78.9% (active); as for `CCOc1cc(C2NC(=O)NC(C)=C2C(=O)OC(C)CC)cc(Br)c1O` (stereo not drawn), 3.2%.
For `NC1=NC2(CCN(Cc3ccccc3)CC2)n2c(nc3ccccc32)N1`, the cytotoxicity was 0.8%.
For the molecule `COC(=O)c1ccc(Sc2ccc(C)cc2)c(N)c1`, the cytotoxicity was 9.4%.
As for `CCCc1n[nH]c2c1C(=O)CC(C)(C)C2`, the figure is 1.7%; as for `CCCCOC(=O)c1[nH]c2c(c1C)C(=O)CC(c1cc(OC)c(OC)c(OC)c1)C2` (stereo not drawn), -7.3%.
As for `O=C(Nc1ccc2oc(=O)ccc2c1)c1cccnc1`, the figure is 3%; as for `COc1ccc(C(C)=O)cc1COC(=O)c1c(C)noc1C`, 7.1%.
Consider `O=C(CN(C1CCCCC1)S(=O)(=O)c1ccc(Cl)cc1)NCc1ccncc1`, for which the cytotoxicity is -8.9%.
As for `Cc1nnc2n1N=CC=C(C(C)(C)C)S2`, the figure is -5.2%.
For the molecule `c1coc(CNc2nc3sc4c(c3c3ncnn23)CCCC4)c1`, the cytotoxicity is -5.5%.
As for `Cc1ccc(N2C(N)=NC(N)=NC23CCCC3)c(C)c1`, the figure is -2.3%; as for `CCOC1(NC(=O)c2ccccc2)C(C)=CC(=O)C=C1C`, -9.8%.
As for `Cc1cc(C)n2nc(SCC(=O)NCc3ccco3)nc2n1`, the figure is -20.4%.
As for `CC1C(=O)CCC1(C(=O)O)c1ccccc1` (stereo not drawn), the figure is 9.4%.
In the case of `Cc1cc(NC(c2cccnc2)c2c(C)[nH]c3ccccc23)no1` (stereo not drawn), the cytotoxicity is 5.2%.
As for `CCOC(=O)c1c(C)oc2c1c(C=NCC1CCCO1)c(O)c1ccccc12` (stereo not drawn), the figure is -16.9%.
As for `COC(=O)C1C(c2ccccc2)C(C(=O)N2CCOCC2)C1c1ccccc1` (stereo not drawn), the figure is -2.2%.
With `CSc1nc(C2CC2)cc(-c2cccs2)c1C#N`, the cytotoxicity was 63.4% (active).
As for `COCc1cc(C)nc(SCC(=O)NCc2ccco2)c1C#N`, the figure is 1.9%.
As for `CCn1c(COc2ccc3c(c2)OCO3)nnc1SCC(=O)c1ccccc1`, the figure is -1.4%; as for `CCCC(c1nnnn1C1CCCCC1)N1CCN(c2ncccn2)CC1` (stereo not drawn), -4%.
As for `COc1cccc2c1nc(C)c1cc(C)oc12`, the figure is -6.1%; as for `COc1ccccc1NC(=O)CN1CCN(Cc2ccccc2)CC1`, 3%.
Consider `O=S1(=O)N=C(Nc2nc3c(s2)CCCC3)c2ccccc21`, for which the cytotoxicity is -10%.
As for `CCCn1c(NC(=O)C2CCN(S(=O)(=O)c3cccs3)CC2)nc2ccccc21`, the figure is 8%.
As for `Cc1cccc(NC(=O)C2CCN(S(=O)(=O)c3c(C)nn(C)c3C)CC2)n1`, the figure is 1.6%; as for `O=c1cc(CO)oc(C(Nc2ccccn2)c2ccccc2F)c1O` (stereo not drawn), -3.3%.
As for `Cc1ccc(C)c(Cn2c(=O)n(CCCC(=O)NCc3ccco3)c(=O)c3ccccc32)c1`, the figure is 60.2% (active); as for `Cc1ccc(Cl)cc1N1CCN(Cc2nc3c(c(=O)[nH]c(=O)n3C)n2Cc2ccccc2F)CC1`, 112% (active).
Regarding `Oc1c(C(c2cccs2)N2CCN(c3ccccc3)CC2)sc2ncnn12` (stereo not drawn), the cytotoxicity was -10%.
As for `Cn1c(C(=O)N2CCN(c3ccccc3F)CC2)cc2c(=O)n(C)c3ccccc3c21`, the figure is 5.3%.
As for `CCOC(=O)CCn1nc(-c2ccccc2)cc1N`, the figure is -7.8%; as for `COc1cc(C2C(C#N)=C(C)NC3=C2C(=O)CC(C)(C)C3)cc(OC)c1O` (stereo not drawn), 3.7%; as for `CCOC(=O)CNC(=O)C(Cc1ccccc1)NS(=O)(=O)c1cccs1` (stereo not drawn), 2.5%.
As for `O=S(=O)(c1ccc(Oc2ccc(S(=O)(=O)N3CCOCC3)cc2)cc1)N1CCOCC1`, the figure is -11.9%; as for `N#Cc1c(N)oc(-c2ccccc2)c1-c1ccccc1`, -7.1%.
`CC(C)NC(=O)Cn1c(SCC(=O)N2CCc3ccccc3C2)nc2ccccc21`: the cytotoxicity is 129% (active).
As for `N#CC1=C(N)NC(SCC(=O)O)=C(C#N)C12CCCC2`, the figure is 4.9%; as for `COc1ccc(S(=O)(=O)N2CCCC2C(=O)Nn2cnnc2)cc1` (stereo not drawn), -10.2%; as for `O=C(CSCc1nc2ccccc2[nH]1)N1CCN(c2cccc(Cl)c2)CC1`, 7.4%.
For `COc1ccc(-c2oc3ncnc(NCCN4CCOCC4)c3c2-c2ccc(OC)cc2)cc1`, the cytotoxicity is 3.3%.
As for `COc1ccc(C(=O)c2ccc(N3CCOCC3)cc2)c(OC)c1`, the figure is 7.3%.
As for `CC(C)CNC(=O)c1c(N)n(/N=C/c2ccccn2)c2nc3ccccc3nc12`, the figure is 14.8%; as for `CN1CC2(C(=O)c3ccccc3)CN(C)CC(C(=O)c3ccccc3)(C1)C2`, -20.9%.
